About 83,000 compounds went through this panel and 20% of them were active in at least one assay; those are over-represented in the sample as a whole.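 Cell lines were cultured in 96-well plates, exposed to a single compound concentration, and assessed for percent growth 48 hours later.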 Values without a mark were called inactive. Activity calls are given as the source filed them.
Test system: RPMI-8226 leukemia
Assay: NCI-60 one-dose screen, 48 h (100 = growth as untreated, 0 = no growth, -100 = all killed)
Settings: 10 µM unless noted
Method: Growth inhibition of the RPMI-8226 human tumor cell line is measured as a screen for anti-cancer activity. Cells are grown in 96 well plates and exposed to the test compound for 48 hours. Compounds are tested at a single concentration, which is 10^-5 M for most compounds. The reported endpoint is percent growth (GI% or GIPRCNT), where numbers from 0 - 100% represent growth inhibition, and numbers from -100% - 0 represent cell death. For example, a value of 40 represents 60% growth inhibition. A value of 0 means no net growth occurred over the course of the experiment. A value of -40 indicates 40% of cells at the beginning of the experiment died by the end of the experiment. A value of -100 means all cells are dead at the end of the experiment.
NCI-60 Human Tumor Cell Lines Screen was performed using the standard one-dose NCI protocol, which is described in more detail at https://dtp.cancer.gov/discovery_development/nci-60/default.htm.
Compounds with GIPRCNT values below 10 were considered active. Activity score was based on GIPRCNT using the following formula: […]
Score is 0 for GIPRCNT values of 100 or above, 50 for GIPRCNT values of 0, and 100 for GIPRCNT values of -100.

Row | SMILES | growth
1 | CCCCCCC(C)(O)c1ccccc1 (stereo not given) | 107%
2 | Cn1c(=O)c2c(nc(Br)n2CCC(=O)Nc2ccc(F)cc2)n(C)c1=O | 101%
3 | O=c1[nH]c(Cl)nc2c1cnn2-c1ccccc1 | 51.7%
4 | O=C(Nc1ccc(Cl)cc1)Nc1ccc(Nc2nncc3ccccc23)cc1 | 8.62% (active)
5 | Fc1ccc(-c2nc(Nc3ccc(-c4nc5ccccc5[nH]4)cc3)nc(N3CCOCC3)n2)cc1 | -73.4% (active)
6 | N#Cc1c(N)[nH]c(S)c1C#N | 107%
7 | C[N+]1(CCc2ccccc2)CCC(CCC2CC[N+](C)(CCc3ccccc3)CC2)CC1 (stereo not given) | 126%
8 | Clc1ccc(CCC(Cn2ccnc2)Sc2c(Cl)cccc2Cl)cc1 (stereo not given) | 25.2%
9 | ClC1C2CC(c3ccccc32)C1Cl (stereo not given) | 97.6%
10 | COc1ccc(Cn2c(NCCCN(C)C)nc(=O)n(Cc3ccc(F)cc3)c2=O)cc1 | 95.7%
11 | O=c1[nH]c(=O)n(C2CC(O)C(CO)O2)cc1C(F)(F)F (stereo not given) | -23% (active)
12 | O=C(Nc1ccc(Cl)cc1Cl)Nc1ccc(-c2cccnc2)cc1N1CCC(CO)CC1 | 9.15% (active)
13 | COc1cc2cn3c4ccc(O)cc4nc(N)c3c2cc1OC | 19.9%
14 | COc1ccc(-c2cnnn2-c2cc(OC)c3c(c2)OCO3)cc1 | 9.18% (active)
15 | Clc1ncn[nH]1 | 102%
16 | O=C(/C(=C/c1ccc([N+](=O)[O-])cc1)c1ccccc1)c1ccccc1 | -10.5% (active)
17 | CCN(CC)CCCNCCCNc1cc(OC)cc2cccnc12 | 81.3%
18 | COc1cc(C2CC(c3ccc(C)cc3)=NN2C(C)=O)ccc1Oc1ccnc2cc(Cl)ccc12 (stereo not given) | 83.8%
19 | CCC1=C(c2ccc(OC)cc2)C(C)(C)Oc2cc(O)c(CN3CCCC3)cc21 | 57.5%
20 | Cn1cc(-c2csc(-c3cn(C)c4ncccc34)n2)c2cccnc21 | 87.5%

Row | SMILES | growth
21 | COc1ccc(/C=N\Nc2ccc([N+](=O)[O-])cn2)cc1OC | 40%
22 | CC(C)[C@H]1CC[C@H]2[C@@H](CC[C@H]3[C@](C)(CN)CCC[C@]23C)C1 | 21.6%
23 | CC/C(=C\c1ccc(N(C)C)cc1)c1nc2ccccc2c(=O)[nH]1 | 79.4%
24 | O=[N+]([O-])c1ccc(Oc2cccc(C(F)(F)F)c2)c([N+](=O)[O-])c1 | 79.3%
25 | O=C(Nc1cccc(C(F)(F)F)c1)Nc1ccc(OCc2nnc(-c3ccc(Cl)cc3)o2)c(F)c1 | 41.3%
26 | O=C1/C(=N/O)CCc2ccccc21 | 72.9%
27 | O=C(CSc1nc2c(n1Nc1ccccc1)-c1ccccc1SC2)Nc1nc(-c2ccc(Cl)cc2)cs1 | 86.1%
28 | COc1ccc(-c2nnc(COc3ccc(NC(=O)Nc4cc(C(F)(F)F)cc(C(F)(F)F)c4)cc3F)o2)cc1 | -25.8% (active)
29 | COc1ccc(C2CC(c3cccc(Nc4ccnc5cc(Cl)ccc45)c3)=NN2C=O)cc1 (stereo not given) | 21.5%
30 | COc1ccc2nc(NC(=O)c3cc(-c4ccc(F)cc4)n4nc(-c5ccccc5)cc4n3)sc2c1 | 83.5%
31 | O=Cc1c[nH]c2ccc(NC(=O)OCc3ccccc3)cc12 | 93%
32 | [O-]/[N+](=C\C=C\c1ccccc1)c1ccccc1 | 87.3%
33 | COc1ccc(-c2noc(N)c2-c2cc(OC)c3c(c2)OCO3)cc1 | 7.65% (active)
34 | Cc1cc(Cl)ccc1Nc1nc(C(F)(F)F)ccc1C(=O)NCC(=O)N/N=C/c1c(Cl)cccc1Cl | -20.6% (active)
35 | CC[C@@H]1OC(=O)[C@H](C)[C@@H](O[C@H]2C[C@@](C)(OC)[C@@H](O)[C@H](C)O2)[C@H](C)[C@@H](O[C@@H]2O[C@H](C)C[C@H](N(C)C)[C@H]2O)[C@](C)(O)C[C@@H](C)[C@@H]2N[C@@H](COCCOC)O[C@H]([C@H]2C)[C@]1(C)O | 88.8%
36 | CO[C@H]1/C=C/O[C@@]2(C)Oc3c(C)c(O)c4c(O)c(c(/C=N/N5C(C)CN(Cc6ccccc6)CC5C)c(O)c4c3C2=O)NC(=O)/C(C)=C\C=C\[C@H](C)[C@H](O)[C@@H](C)[C@@H](O)[C@@H](C)[C@H](OC(C)=O)[C@@H]1C (stereo not given in full) | 83.5%
37 | CN1CCN(Cc2ccc(NC(=O)c3[nH]ncc3Nc3ccnc4ccnn34)cc2)CC1 | 111%
38 | O=C(COC(=O)[C@H](C[Se][Se]C[C@H](NC(=O)c1ccc(Br)cc1F)C(=O)OCC(=O)c1ccc(F)cc1)NC(=O)c1ccc(Br)cc1F)c1ccc(F)cc1 | -44.3% (active)
39 | COc1cc(C(=O)/C=C/c2cccnc2Nc2ccccc2)cc(OC)c1OC | -40.3% (active)
40 | COc1ccc2[nH]cc(/C=C3/C(=O)Nc4ccc(Cl)cc43)c2c1 | 54%

From PubChem BioAssay (NCI)
